The list is not random: actives were taken first. Their share in the collection is about 3.4%.
GAA850 FXN act = FXN promoter activators, primary screen, cell-based, luciferase luminescence, HEK293 lucGAA850 | AID 540364, 2011 | activation, % at 6 µM | hit rate 0.56% among 360,000 | HEK293 lucGAA850 FXN promoter luciferase reporter, 24 h; percent of 10 µM SAHA response;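 active = activation above the average of all compounds screened plus 3 SD, cutoff fixed separately per campaign, cut at about 7.5% in these data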;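 also: 0% = DMSO wells and 100% = 10 µM SAHA wells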
SMARCA2 act = SMARCA2 (BRM) function activators, primary screen, cell-based, luminescence, high throughput; hit rate 1% among 370,000; activation, % at 9.1 µM; MG213 cells, MMTV-luciferase reporter, dexamethasone, overnight; in the data active = activation above about 7.8%;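 also: 0% = vehicle wells and 100% = reference activator wells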
COUP-TFII inh = NR2F2 transcriptional activity inhibitors, primary screen, cell-based, luciferase reporter, HEK293T, luminescence; inhibition, % at 8.6 µM; hit rate 0.7% among 370,000; HEK293T NGFI-A luciferase reporter;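 active = inhibition above a per-plate cutoff, mean inhibition of test wells between control levels plus 3 SD, cut at about 38% in these data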;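 also: cells cotransfected with COUP-TFII expression vector driving the NGFI-A reporter; 0% = median of COUP-TF2 test wells and 100% = reporter-only cells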
GalR3 antagonist = GalR3 antagonists in HEK293 cells, primary screen, cell-based, fluorescence readout. Galanin receptor type 3 (Homo sapiens), O60755. HEK293 GalR3-CNG cAMP membrane potential fluorescence; galR3 body fused to GalR1 C-terminus. inhibition, % at 3 µM. hit rate 0.44% among 360,000. AID 651719, 2012;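 active = inhibition above the screen-wide average plus 3 SD, cut at about 13% in these data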;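 also: forskolin and galanin both at EC90 stimulate the cells; cAMP rise reported by CNG channel membrane potential dye signal; 0% = forskolin plus galanin with DMSO and 100% = forskolin alone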
Target sequence (O60755 1-299 limits assumed): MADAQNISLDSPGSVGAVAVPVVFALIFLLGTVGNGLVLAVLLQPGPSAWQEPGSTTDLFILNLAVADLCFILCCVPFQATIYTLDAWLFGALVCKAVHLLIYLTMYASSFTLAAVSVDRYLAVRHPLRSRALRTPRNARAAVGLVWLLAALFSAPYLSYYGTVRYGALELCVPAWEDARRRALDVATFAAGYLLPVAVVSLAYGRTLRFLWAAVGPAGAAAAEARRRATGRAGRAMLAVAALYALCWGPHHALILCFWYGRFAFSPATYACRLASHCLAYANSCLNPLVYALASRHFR
Cardio protect = cardioprotection against H2O2-induced cell death, primary screen, uHTS, H9c2 cells, ATPLite luminescence; protection from H2O2 cell death, % at 20 µM; hit rate 0.63% among 360,000; H9c2 cardiomyocytes, H2O2 injury protection, 2 h; AID 588492, 2011;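 active = compounds giving at least 50% protection of heart cells from peroxide-induced death in the single-dose screen, raw or plate-pattern-corrected value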;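 also: 0% = DMSO wells with peroxide and 100% = DMSO wells without peroxide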
Gli-Sufu antag = Gli-Sufu pathway antagonists, primary screen, luciferase luminescence, Sufu-KO-LIGHT cells, uHTS | Sufu-KO-LIGHT fibroblasts, Gli luciferase reporter luminescence | hit rate 0.74% among 340,000 | inhibition, % at 5 µM;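 active = inhibition above about 55%, limit read from the data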;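 also: 0% = DMSO-treated cells and 100% = wells with medium but no cells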
SMARCA2 conf = SMARCA2 (BRM) function activators, confirmation, cell-based, luminescence, triplicate; activation, % at 9.1 µM; hit rate 30% among 3,500; MG213 cells, MMTV-luciferase with dexamethasone, overnight; MG213 cells expressing E1A, Rb sequestered; DMSO wells 0%, reference activator 100%; shares compounds with SMARCA2 act; AID 652260, 2013;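 active = activation above its plate's cutoff, the mean activation of tested wells plus 3 SD, cut at about 7.9% in these data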
GAL4-VP16 Luc = GAL4-VP16 luciferase reporter activation, counter-screen for SMARCA2 (BRM) activator project, cell-based, pG5luc, luminescence, high throughput; HEK293 GAL4-VP16 pG5luc reporter; scaled: DMSO wells 0%, SAHA wells 100%; activation, % at 9.1 µM; hit rate 41% among 3,500; AID 686939, 2013; shares compounds with SMARCA2 act;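 active = activation above the solvent-only control well mean plus 3 SD, averaged across control plates, cut at about 5.2% in these data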
* hit, by the source's call; . = no result given.

SMILES	GAA850 FXN act	SMARCA2 act	COUP-TFII inh	GalR3 antagonist	Cardio protect	Gli-Sufu antag	SMARCA2 conf	GAL4-VP16 Luc
COc1cc(/C=N/NS(=O)(=O)c2ccc(C)cc2)ccc1OCc1cccc(C(=O)O)c1	6	9.5*	-38	-2	4	-122	6	19*
O=C(COc1ccccc1/C=C\c1[nH]c(=O)[nH]c(=O)c1[N+](=O)[O-])Nc1ccccc1	4	11*	-10	-4	-2	-6	13*	2
O=c1c(C(c2ccc(F)cc2)c2c(O)nc3n(c2=O)CCS3)c(O)nc2n1CCS2	1	9.3*	5	-2	11	-1	5	1
O=c1[nH]c(/C=C/c2ccccc2Cl)c([N+](=O)[O-])c(=O)[nH]1	1	1	-14	-10	0	-16	.	.
Cc1cc(-c2ccc(Br)s2)nc(-n2cccc2)n1	-1	12*	1	-4	-16	-2	-5	4
CC(Sc1nnc(NC2CC2)s1)C(=O)Nc1ccc(N2CCOCC2)cc1 (centres undefined)	1	-2	-12	2	0	-3	.	.
Cc1ccccc1CSc1n[nH]c(NS(=O)(=O)c2ccccc2)n1	2	8.0*	-17	-5	-10	1	-6	0
Cc1cc([N+](=O)[O-])ccc1NC(=O)Nc1ccccc1F	1	0	19	-3	-8	7	.	.
COc1ccc(OCC(=O)N/N=C(\C)CC(=O)Nc2ccc(OC)cc2[N+](=O)[O-])cc1	-1	8.7*	-3	-5	-1	-4	-3	2
Oc1cccc(C=NN=C2c3ccccc3-c3ccccc32)c1	2	2	-1	-3	-8	1	.	.
C=CCN1C(=O)[C@@H](CC(=O)N2CCCCC2)[C@]2(C(=O)OCC)CCCCC/C=C/12	.	-1	-17	.	.	.	.	.
COc1ccc(NC(=O)CSc2ccccc2)c([N+](=O)[O-])c1	7	8.4*	-34	-6	-7	-25	3	5
COc1ccc(C(=O)NNC(=O)C(NC(=O)c2cc(OC)cc(OC)c2)C(C)C)cc1 (centres undefined)	1	0	-6	-5	1	8	.	.
CCOc1ccc(C(=O)NNC(=O)C2CC(=O)N(c3ccc(C)cc3)C2)cc1 (centres undefined)	1	-1	13	-4	-2	-10	.	.
O=C(CCCN1C(=O)S/C(=C\C=C\c2ccccc2)C1=O)Nc1ccc(C(=O)O)cc1	-3	8.5*	0	-6	2	-22	5	2
CC#CC#Cc1cccc(=O)o1	5	9.8*	-5	-10	-1	11	15*	3
O=C(Nc1ccc2nsnc2c1)N1CCCCCC1	1	7	-18	1	-3	-60	.	.
O=C(c1ccco1)N1CCc2ccccc21	4	8.5*	-35	-10	-1	-43	4	4
O=C(CNC(=O)c1cc(-c2ccccc2)nn1-c1ccccc1)Nc1ccccc1Br	-2	-3	5	-5	-1	-10	.	.
O=c1oc2ccc(Cl)cc2cc1-c1nnc(Nc2cccc(C(F)(F)F)c2)s1	1	1	6	1	-2	-9	.	.
S=C(NC1CCCC1)N1CCOCC1	3	8.2*	0	-3	9	38	-2	2
CCCCN(C)S(=O)(=O)c1cc2c(cc1Br)CCN2C(=O)C1CC1	-3	-2	28	-7	-2	9	.	.
CC1CCN(S(=O)(=O)c2ccc3nc(-c4ccccn4)cc(C(=O)NCCN(C)Cc4ccccc4)c3c2)CC1	1	8.3*	9	-5	-9	34	27*	0
COc1ccc(-c2cc(C(=O)N3CCCCC3)no2)cc1OC	5	8.7*	-70	-6	-3	-45	6	5.3*
CC(C)(C)CC(=O)Nc1cc2c3c(c1)CCN3C(=O)CC2	1	-2	-29	-4	4	-13	.	.
SMILES	GAA850 FXN act	SMARCA2 act	COUP-TFII inh	GalR3 antagonist	Cardio protect	Gli-Sufu antag	SMARCA2 conf	GAL4-VP16 Luc
Cc1ccnc(Nc2nc(-c3ccc(O)cc3)cs2)c1	3	0	-9	-8	-14	-35	.	.
COc1ccc(Nc2cc(Nc3ccccc3)ncn2)cc1	6	14*	-33	-10	-9	-61	6	11*
COc1ccc([C@@H]2[C@@H]3C(=O)N(C(C)(C)C)C(=O)[C@@H]3[C@]3(CC(C)C)C(=O)N(c4ccc(C(F)(F)F)cc4)C(=O)N23)cc1	2	3	-8	-9	-5	6	.	.
CC(=O)N/C(=N\c1nc(C)cc(C)n1)Nc1ccccc1Cl	2	8.3*	13	-8	-2	-21	4	1
COc1ccc(-c2csc(Nc3ncccc3C)n2)cc1OC	4	5	-29	1	20	-25	.	.
COc1ccc2oc(=O)c(-c3nnc(NCc4ccco4)s3)cc2c1	5	15*	-25	-4	11	-7	15*	6.5*
COc1ccc2c(C(c3ccccc3O)C3CCCN3S(=O)(=O)c3ccc(C)cc3)cn(C)c2c1 (centres undefined)	.	-1	24	.	.	.	.	.
O=C(CCl)NCCCCCCCCCNC(=O)CCl	2	8.8*	-9	-3	-8	14	7	-1
Cc1ccc(S(=O)(=O)N(C)C[C@@H]2OCCCC[C@H](C)Oc3ccc(NC(=O)Nc4ccc(F)cc4)cc3C(=O)N([C@H](C)CO)C[C@H]2C)cc1	-2	2	17	-6	-16	.	.	.
O=C(COC(=O)C12CC3CC(CC(O)(C3)C1)C2)Nc1ccc(Br)cc1F	4	9.4*	-43	-5	-9	-2	4	8.2*
CCC1C(=O)n2nc(-c3ccccc3)cc2N=C1C (centres undefined)	-1	10*	-29	-2	-5	-53	12*	9.2*
Cc1cccc(Nc2nc(-c3ccc(O)c(O)c3)cs2)n1	5	0	-49	-10	43	3	.	.
O=C1OC(/C(=C\Nc2ccc(F)cc2F)[N+](=O)[O-])c2ccccc21 (centres undefined)	4	13*	-41	0	5	34	3	2

Assay outcomes (PubChem)
